PubChem BioAssay AID652054 (National Center for Advancing Translational Sciences (NCATS), 2013)
The whole screen tested about 360,000 compounds, of which about 9,100 (2.5%) were called active. Another 4% or so got no clear call; they are omitted. Many of the other results were omitted from the sample, so actives are more common in it than they were. Unmarked numbers belong to inactive results. Cut-off read from the data, not from the text of the source: active = max response below about -50%; inconclusive = no clear call, values can overlap the other calls; inactive = above that.

Each compound was assayed against D(3) dopamine receptor (Homo sapiens) (UniProt P35462) (assay: qHTS of D3 Dopamine Receptor Antagonist: qHTS). Conditions: D3R cells, DiscoveRx beta-arrestin luminescence, antagonist mode; hits give low values.
Outline: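 Cells expressing the human receptor were seeded at 1500 cells/well, incubated overnight at 37 degrees C in 5% CO2, then exposed to library compounds with dopamine controls for 90 minutes at 37 degrees C before luminescent detection.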
% is set by controls: 0 for no effect and ±100 for the full control effect.

Chain of D(3) dopamine receptor (Homo sapiens) (P35462 whole entry, looked up): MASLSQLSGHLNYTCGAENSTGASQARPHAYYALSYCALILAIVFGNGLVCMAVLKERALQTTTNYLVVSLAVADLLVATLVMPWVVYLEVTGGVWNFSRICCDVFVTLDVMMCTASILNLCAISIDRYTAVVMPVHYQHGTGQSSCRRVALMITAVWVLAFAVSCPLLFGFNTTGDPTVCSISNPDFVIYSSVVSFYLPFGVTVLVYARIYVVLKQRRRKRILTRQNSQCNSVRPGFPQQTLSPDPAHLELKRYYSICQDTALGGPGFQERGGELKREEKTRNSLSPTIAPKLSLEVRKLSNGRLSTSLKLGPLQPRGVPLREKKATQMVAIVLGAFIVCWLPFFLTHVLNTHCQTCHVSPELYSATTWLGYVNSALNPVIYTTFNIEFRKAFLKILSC

| SMILES | max response, negative = inhibition |
| --- | --- |
| Cc1ccc(C(=O)OCC(=O)NC2CCCCCCC2)cc1C | 5.37% |
| CC1CC2=C(CC1/C=N/NC(N)=S)C(C)(C)CCC2 (stereo not drawn) | -76.3% (active) |
| O=C(NCCCN1CCOCC1)c1cc(-c2ccc(Cl)cc2)on1 | 4.36% |
| CCOC(=O)C1CCCN(C(=O)c2ccc(C)c(F)c2)CC1 (stereo not drawn) | -26.1% |
| CCc1ccc([C@@H]2CC(=O)[C@@H]3CN(S(=O)(=O)c4ccc(C)cc4)[C@H](c4ccc(Cl)cc4)C[C@@H]3N2S(=O)(=O)c2ccc(C)cc2)cc1 | 0% |
| COc1ccc(NC(=O)CSc2nnnn2-c2cccc(OC)c2)cc1 | 26.1% |
| Clc1ccccc1-c1cc(COc2ccc3ccccc3c2)no1 | -0.665% |
| Cc1cc(C)nc(S/C=C/C(=O)c2ccccc2)n1 | -62.5% (active) |
| COc1ccc(CC(N)c2csc(NC(=O)NC(c3ccccc3)c3ccccc3)n2)cc1 (stereo not drawn) | -20.6% |
| N#Cc1nc(N)nc(N(c2ccccc2)c2ccccc2)n1 | -74% (active) |
| Cn1c(=O)n(C)c2cc(S(=O)(=O)N3CCCc4ccccc43)ccc21 | 5.19% |
| Cc1ccc(C(=O)OCC(=O)NCc2ccc3c(c2)OCO3)s1 | 5.99% |
| C[C@H]1CN([C@@H](C)CO)C(=O)CCCn2cc(nn2)CO[C@@H]1CN(C)S(=O)(=O)c1ccccc1C#N | -12.5% |
| CC(=O)NC(c1ccccc1)c1nc(-c2cccc(C(C)C)c2)cs1 (stereo not drawn) | 20.2% |
| C[C@@H]1CN([C@H](C)CO)S(=O)(=O)c2ccc(C#C[C@@H](C)O)cc2O[C@@H]1CN(C)Cc1ccc(-c2ccccc2)cc1 | 4.33% |
| NC(=O)NC(CC(=O)NNC(=O)c1ccccn1)c1ccc(Cl)cc1 (stereo not drawn) | -12.6% |
| Cc1cc(Br)cn2c(Cc3cccc(F)c3)c(-c3cccc(Br)c3)nc12 | 0.913% |
| CCCCNC(=O)C[C@@H]1C[C@@]2(C(=O)OC)CC(C)(C)CC=C2N(Cc2ccco2)C1=O | 22.3% |
| O=C1Nc2ccc([N+](=O)[O-])cc2C1=Nc1cccc(CO)c1 | -77.4% (active) |
| Nc1ncnc2c1ncn2[C@@H]1O[C@H](C(=O)NS(=O)(=O)c2c(Cl)nc3sccn23)[C@@H](O)[C@H]1O | 24.3% |

| SMILES | max response, negative = inhibition |
| --- | --- |
| CCCCc1ccc(S(=O)(=O)NC(=O)C2(C)CCN2C(=O)c2c(C)noc2C)cc1 (stereo not drawn) | 0% |
| COc1ccc2sc(-c3ccccc3OC)c(-c3ccc(OCCN4CCCC4)cc3)c2c1 | -83.2% (active) |
| COC(=O)c1ccc2nc(-c3ccc(C)cc3)c(Cc3ccc(OC)cc3C)n2c1 | 0.363% |
| CCc1nc2ccccc2c(C(=O)NCc2ccc(OC)cc2)c1C | -8.59% |
| CC1(C)OC(=O)C2=C(C[C@@H](C3CCCC3)O[C@@H]2c2ccc(Cl)cc2)O1 | 0.96% |
| COc1ccc(NC(=O)c2sc(=O)n(Cc3ccc(S(=O)(=O)N(C)C)cc3)c2C)cc1 | 14.5% |
| N#Cc1ccsc1NC(=O)CN1CCCCC1 | -12% |
| COc1ccc(C(O)c2nc(-c3ccc(OC)nc3)cs2)cc1 (stereo not drawn) | -0.57% |
| Cc1cccc(NC(=O)c2nc(S(=O)(=O)Cc3ccccc3)ncc2Cl)c1 | -1.08% |
| Cc1ccc(NC(=S)N(CCCN2CCC(C)CC2)Cc2ccco2)cc1 | -63.3% (active) |
| c1ccc2c(c1)nnn2-c1ccncc1 | -16.5% |
| Cc1ccc(C(O)c2ncc(-c3ccccc3F)[nH]2)cc1F (stereo not drawn) | -0.345% |
| OC[C@H]1O[C@@H](c2nc(-c3nc(-c4ccc(F)cc4)no3)cs2)[C@H](O)[C@@H](O)[C@H]1O | 0% |
| O=C(Nc1ccccc1Cl)/C(Cl)=C(\Cl)S(=O)c1ccccc1 (stereo not drawn) | -94.9% (active) |
| Cc1cc(C(=O)N2CCCC2(C)C(=O)O)c(C)o1 (stereo not drawn) | 16.6% |
| OC[C@@H]1CN(Cc2cccs2)C[C@H](n2cnc3c(Nc4ccccc4)ncnc32)O1 | -4.85% |
| c1ccc(Cc2c(-c3ccco3)nc3c4ccccc4ccn23)cc1 | 21.1% |
| CN(Cc1ccccc1F)c1cc2c(c3c1ccn3C)C1CCC2O1 (stereo not drawn) | -29.6% |
| Cc1cn([C@H]2C[C@H](O)[C@@H](/C=C/C(=O)NCCCc3ccccc3)O2)c(=O)[nH]c1=O | 0% |
| Cc1ccc(CN2CCN(Cc3cn(C)nc3-c3ccccc3)CC2CCO)o1 (stereo not drawn) | 3.14% |

| SMILES | max response, negative = inhibition |
| --- | --- |
| COc1ccc(-c2ccc(CN3C(CC(C)C)C(=O)N(Cc4cn(CC5CCCCC5)nn4)CCS3(=O)=O)cc2)cn1 (stereo not drawn) | 0.993% |
| Cc1cccc(CN2CCC(CNC(=O)Nc3ccc(F)c(Cl)c3)CC2)c1 | -60.2% (active) |
| CC(C)(C)C(=O)NNC(=O)c1ccc(Oc2cc(Cl)cc(Cl)c2)o1 | 19.5% |
| S=c1[nH]nc2c3c4c(sc3ncn12)CCCC4 | -92.7% (active) |
| Clc1ccc(-n2nnnc2-c2cnc(-c3ccccn3)nc2-c2cccs2)cc1 | -60.1% (active) |
| O=C(CSc1nnc(-c2ccco2)n1-c1ccccc1)NCCc1ccccc1 | -54.3% (active) |
| COCCNc1nc(Nc2ccccc2Cl)c2sc(-c3ccccc3)cc2n1 | 14.1% |
| Cc1cc([N+](=O)[O-])c(NC2CCCCC2)c([N+](=O)[O-])c1 | -7.91% |
| COc1ccc(/C=C(\NC(=O)c2ccccc2)C(=O)NCCN2CCOCC2)cc1OC | -3.81% |
| CC(=O)Nc1sc2c(c1C(c1cccc(F)c1)N1CCN(CCO)CC1)CCCC2 (stereo not drawn) | -60.6% (active) |
| COc1ccc(C(C)(O)c2nc(-c3cc(F)cc(F)c3)cs2)cc1 (stereo not drawn) | 2.54% |
| CC1(C(=O)Nc2cccc3c2CCCC3)CCN1C(=O)CCc1ccc(Cl)cc1Cl (stereo not drawn) | 9.05% |
| Cc1ccc(-n2c(O)c(C=Nc3ccc(S(=O)(=O)Nc4ncccn4)cc3)c3ccccc3c2=O)cc1C | 1.71% |
| Cc1ccccc1NC(=O)Cc1nc(COC(=O)C(C)(C)Oc2ccc(Cl)cc2)cs1 | 24.6% |
| Cc1ccc2c(c1)C1CN(C)CCC1N2S(=O)(=O)c1ccc(Oc2ccc([N+](=O)[O-])cc2)cc1 (stereo not drawn) | -68.7% (active) |
| COc1ccccc1Cc1c(-c2ccc(Cl)cc2)nc2ccc(Cl)cn12 | 6.17% |
| O=C(CN1CCCCC1)Nc1ccccc1C(=O)NC1CC1 | 18.3% |
| COCCN1CCN(C(=O)c2cc(COc3ccc(F)cc3Cl)on2)CC1 | -9.58% |
